FLuc inh – qHTS Assay for Inhibitors of Firefly Luciferase; Luciferin 4-monooxygenase (Photinus pyralis), P08659; purified firefly luciferase, luminescence, 8 min; Potency, µM (top dose mostly 57.1 µM), hits mostly inhibitors; hit rate 2.2% among 72,000; also: nearly all actives have a fitted effect of over 40% in size
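Compounds were tested as concentration series (qHTS) against purified P. pyralis luciferase with luciferin and 10 uM ATP in 50 mM imidazole pH 7.2, 50 mM KCl, 7 mM MgCl2, 0.01% Tween 20, 0.05% BSA. Luminescence was read after 8 min at ambient temperature.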
p53ts 32C tox – qHTS Screen for Compounds that Selectively Target Cancer Cells with p53 Mutations: Cytotoxicity of p53ts Cells at the Permissive Temperature; Potency, µM (doses to about 46.1 µM), actives largely listed as cytotoxic; hit rate 0.93% among 130,000; H1299-p53A138V at 32C, ATP luminescence viability, 24 h; also: nearly all actives have a fitted effect of over 55% in size
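Viability by ATPlite luminescence after 24 h compound treatment (up to 46 uM) at the permissive 32C. Cells are H1299 carrying p53 A138V. Scale runs from DMSO basal to 100 uM tamoxifen as full kill; AC50 from Hill fits.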
IMPase cell inh – qHTS Assay for Identifying the Cell-Membrane Permeable IMPase Inhibitors | CHO-M1 cells, IP1 accumulation, HTRF TR-FRET ratio | inhibition (IP1 accumulation), % at 46.1 µM | 120,000 tested, under 10 active | AID 901, 2007; active = well fitted curve in the direction sought with a large enough effect in the signal ratio, not every such curve was filed as active; inconclusive = small, poorly fitted or top-dose-only effect, or a change in a side signal; inactive = no such curve, though single readings can be large or run the other way; the % refers to the signal ratio;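 also: cells stimulated with carbachol in lithium chloride buffer; higher means more IMPase inhibition seen as more IP1 and lower FRET ratio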
Target sequence (P97697 whole entry, looked up): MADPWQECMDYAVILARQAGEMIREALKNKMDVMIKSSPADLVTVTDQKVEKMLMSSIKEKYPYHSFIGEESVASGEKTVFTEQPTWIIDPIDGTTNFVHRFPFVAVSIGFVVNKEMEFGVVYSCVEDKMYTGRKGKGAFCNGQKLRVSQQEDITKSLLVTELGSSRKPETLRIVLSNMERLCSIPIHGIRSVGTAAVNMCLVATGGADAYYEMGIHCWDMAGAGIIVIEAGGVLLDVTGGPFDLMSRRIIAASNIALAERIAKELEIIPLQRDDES
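CHO-M1, 2000 cells/well, cultured 16–30 h; cpd up to 46 uM; carbachol (50 uM solution, stimulation buffer w/ 50 mM LiCl, pH 7.4), 30 min 37C; IP-One TR-FRET, 10 min RT; Ex 320/Em 665, 620; Hill-fit AC50.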
p53ts 39C tox – qHTS Screen for Compounds that Selectively Target Cancer Cells with p53 Mutations: Cytotoxicity of p53ts Cells at the Nonpermissive Temperature | Potency, µM (top dose mostly 46.1 µM), hits mostly cytotoxic | hit rate 1.5% among 130,000 | AID 902, 2007 | H1299-p53A138V viability at 39C, ATP luminescence, 24 h; also: nearly all actives have a fitted effect of over 55% in size
Hsp90 Hop PPI – qHTS Assay for Disrupters of an Hsp90 Co-Chaperone Interaction; Hsp90 C-terminal peptide / TPR2A (Hop) interaction, human; AlphaScreen TPR2A-His6 binding biotin-Hsp90 C-terminal peptide; Potency, µM (highest dose often 57 µM); hit rate 0.44% among 71,000; AID 595, 2007; active = well fitted curve in either direction with a large enough effect; inconclusive = small, poorly fitted or top-dose-only effect, or another doubt
IkB signaling – IkB Signaling | ABC-DLBCL IkBa-CBG/CBR dual luciferase ratio, 4 h; response scale: scaled: untreated 0%, proteasome inhibitor 100% | Potency, µM (highest dose often 57.1 µM) | hit rate 0.04% among 110,000; active = well fitted curve in the direction sought with a large enough effect in the signal ratio, not every such curve was filed as active; inconclusive = small, poorly fitted or top-dose-only effect, or a change in a side signal; the % refers to the signal ratio;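 also: the direction sought is a rising ratio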
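Curves were fitted separately to fusion (green), unfused (red) and ratio luminescence, then classed by r2, magnitude and activity. Cells: OCI-Ly3, 4 h compound plus doxycycline at 37C; 10 uM MG-132 defined full response.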
Of the large screens only hits and unclear results are named; the others gave an inactive call. The full list was thinned out, with hits kept by preference. Unless noted, calls follow the shape of the dose curve; as a rule, active = well fitted curve in the direction sought with a large enough effect; inconclusive = small, poorly fitted or top-dose-only effect, or another doubt; inactive = no such curve, though single readings can be large; an effect the other way counts as inactive or inconclusive.

OC[C@@H]1NC[C@@H](O)[C@H]1O	none
Fc1ccccc1OCCSc1nnnn1-c1ccccc1	FLuc inh 15.8µM, IkB signaling inconclusive
COc1ccccc1-c1nnc(C2CCN(S(=O)(=O)c3ccc(CC(C)C)cc3)CC2)o1	none (no result: FLuc inh, IMPase cell inh, Hsp90 Hop PPI)
CCc1ccc(S(=O)(=O)Nc2cccc(-c3ccc(N4CCC(C)CC4)nn3)c2)s1	p53ts 32C tox 12.6µM, p53ts 39C tox 10µM, IkB signaling inconclusive (no result: FLuc inh, IMPase cell inh, Hsp90 Hop PPI)
Clc1ccc(OCc2nc(-c3ccccn3)no2)c(Br)c1	FLuc inh 2.51µM, p53ts 32C tox 12.6µM, p53ts 39C tox 12.6µM
CCOC(=O)c1nn(-c2ccc3c(c2)CCN3C(C)=O)cc1O	FLuc inh 10µM, p53ts 32C tox 5µM, p53ts 39C tox 4µM
CCCCCNC(=O)c1ccc2c(c1)nc(C)n2-c1cccc(C)c1	p53ts 39C tox 20µM (no result: FLuc inh, IMPase cell inh, Hsp90 Hop PPI)
Cc1ccc(Cl)cc1-n1c(SCC(=O)NCc2ccccc2)nc2n[nH]c(C)c2c1=N	p53ts 39C tox inconclusive (no result: FLuc inh, IMPase cell inh, Hsp90 Hop PPI)
O=c1oc(-c2cccs2)nc2scc(-c3cccs3)c12	FLuc inh 13µM, IkB signaling inconclusive
O=C(COC(=O)c1cc(-c2cccs2)nc2ccccc12)c1ccccc1	none (no result: FLuc inh, Hsp90 Hop PPI)
CCN(c1cccc(C)c1)S(=O)(=O)c1ccc(O)c(C(=O)O)c1	none (no result: FLuc inh, IMPase cell inh, Hsp90 Hop PPI, IkB signaling)
CC(=O)Nc1ccc(S(=O)(=O)Nc2cccc(-c3ccc(N4CCCCCC4)nn3)c2)cc1	p53ts 32C tox inconclusive, p53ts 39C tox inconclusive (no result: FLuc inh, IMPase cell inh, Hsp90 Hop PPI)
CC(C)(C)Nc1ncnc2c1cnn2-c1ccccc1	FLuc inh 5µM, p53ts 32C tox 7.9µM, p53ts 39C tox 10µM, IkB signaling inconclusive
CC1=C(C(=O)Nc2ccc(C)cc2C)C(c2cc(Br)ccc2F)n2ncc(C(=O)Nc3ccc(C)cc3)c2N1 (stereo not given)	p53ts 32C tox inconclusive, p53ts 39C tox 12.6µM, IkB signaling inconclusive (no result: FLuc inh, IMPase cell inh, Hsp90 Hop PPI)
COc1ccc(CNc2nc3c(-c4cccc(C)c4)nnn3c3ccccc23)cc1	p53ts 39C tox inconclusive, IkB signaling inconclusive (no result: FLuc inh, IMPase cell inh, Hsp90 Hop PPI)
Cc1c(C(=O)O)cnc2cc(-c3ccc(Cl)cc3)nn12	FLuc inh 12.6µM, p53ts 32C tox 10µM, p53ts 39C tox inconclusive, IkB signaling inconclusive
CC(=O)Nc1ccc(S(=O)(=O)Nc2cccc(-c3ccc(N4CCC(C)CC4)nn3)c2)cc1	p53ts 32C tox 2.51µM, p53ts 39C tox 3.55µM, IkB signaling inconclusive (no result: FLuc inh, IMPase cell inh, Hsp90 Hop PPI)
Cc1cccc(OCc2nc(-c3nonc3N)no2)c1C	p53ts 32C tox inconclusive
COc1ccc(OC)c(S(=O)(=O)Nc2cccc(-c3ccc(N4CCCCC4)nn3)c2)c1	p53ts 39C tox inconclusive (no result: FLuc inh, IMPase cell inh, Hsp90 Hop PPI)
Cn1c2ccccc2c2c(C(=O)NCC3CCCO3)cn(C3CCCC3)c(=O)c21 (stereo not given)	FLuc inh 12.6µM
CCOC(=O)c1c(S(=O)(=O)NCC(=O)Nc2cccc(SC)c2)c(C)n(C)c1C	none (no result: FLuc inh, IMPase cell inh, Hsp90 Hop PPI)
CC(C)Cc1nn2c(=O)cc(COC(=O)c3ccc(NC(=O)C4CCCCC4)cc3)nc2s1	none (no result: FLuc inh, IMPase cell inh, Hsp90 Hop PPI)
CCN1CCN(Cc2ccc(NC(=O)Nc3ccccc3)cc2)CC1	FLuc inh 13µM, p53ts 32C tox inconclusive, p53ts 39C tox inconclusive
CC1CCn2c(nc3cc(C(=O)NCCc4ccccc4)ccc32)C1 (stereo not given)	p53ts 32C tox 16µM, p53ts 39C tox inconclusive (no result: FLuc inh, IMPase cell inh, Hsp90 Hop PPI)
COc1ccc(CNc2nc3c(-c4cccc(F)c4)nnn3c3ccccc23)cc1	p53ts 32C tox inconclusive, p53ts 39C tox 13µM (no result: FLuc inh, IMPase cell inh, Hsp90 Hop PPI)
COc1ccc(NC(=O)CSc2nc(N)c(C(=O)Nc3ccc(N(C)C)cc3)s2)cc1	none (no result: FLuc inh, p53ts 32C tox, p53ts 39C tox, Hsp90 Hop PPI, IkB signaling)
CCOC(=O)c1sc(SCC(=O)Nc2ccc(N(C)C)cc2)nc1N	FLuc inh 12.6µM, p53ts 32C tox inconclusive, p53ts 39C tox inconclusive, IkB signaling inconclusive
Cc1ccccc1-c1nc2sc3c(c2c(=O)n1N)CCCC3	none (no result: FLuc inh, p53ts 32C tox, p53ts 39C tox, Hsp90 Hop PPI, IkB signaling)
CCOc1cccc2sc(NC(=O)c3ccc(S(=O)(=O)N4CCCCC4C)cc3)nc12 (stereo not given)	IkB signaling inconclusive (no result: FLuc inh, IMPase cell inh, Hsp90 Hop PPI)
O=S(=O)(c1ccc(-n2cnnn2)cc1)N1CCN(c2cccc(C(F)(F)F)c2)CC1	none (no result: FLuc inh, IMPase cell inh, Hsp90 Hop PPI)
CCn1c(=NC(=O)c2ccc3c(c2)OCCO3)sc2c(C)ccc(OC)c21	p53ts 39C tox 10µM (no result: FLuc inh, IMPase cell inh, Hsp90 Hop PPI)

High-throughput results as filed in PubChem.
